As usually defined, the AC50 is the concentration at which the activity in the assay is half-maximal.

The structures appear in SMILES notation. The source made the active and inactive calls. The calls were made as follows: active = hit-call score of the fitted dose curve at least 0.9, where 1 is the maximum; inactive = score below 0.9.

Read-out in assay [1]: Tissue Factor, F3 (gene 2152)
Kind of assay: BSK_CASM3C_TissueFactor: BioMAP Diversity Plus: CASM3C Assay for Tissue Factor Biomarker Activity (AID 2283052).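 Also: cell surface tissue factor protein level read by ELISA.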 To be noted: primary human coronary artery smooth muscle cells; actives raise or lower the signal.

Read-out in assay [2]: Interferon-gamma inducible Protein 10 (IP10), CXCL10 (gene 3627)
Kind of assay: BSK_hDFCGF_IP10: BioMAP Diversity Plus: hDFCGF Assay for Interferon-gamma inducible Protein 10 (IP10) Biomarker Activity (AID 2283053). To be noted: primary human foreskin fibroblasts; actives raise or lower the signal. The essentials:
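Cells: human dermal foreskin fibroblasts. Exposure: 24 h post-dosing. Detection: IP-10 ELISA, with values expressed against DMSO controls and fitted in both directions.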

Read-out in assay [3]: Urokinase-type plasminogen activator receptor (uPAR), PLAUR (gene 5329)
In words: BSK_CASM3C_uPAR: BioMAP Diversity Plus: CASM3C Assay for Urokinase-type plasminogen activator receptor (uPAR) Biomarker Activity (AID 2283054).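 Also: cell-surface uPAR protein level quantified by ELISA.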 The conditions noted are these: primary human coronary artery smooth muscle cells; actives raise or lower the signal.

Read-out in assay [4]: Vascular cell adhesion molecule 1 (VCAM1), VCAM1 (gene 7412)
Kind of assay: BSK_CASM3C_VCAM1: BioMAP Diversity Plus: CASM3C Assay for Vascular cell adhesion molecule 1 (VCAM1) Biomarker Activity (AID 2283055).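 Also: VCAM-1 protein level quantified by ELISA on the cells.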 To be noted: primary human coronary artery smooth muscle cells; actives raise or lower the signal.

Read-out in assay [5]: Collagen III, COL3A1 (gene 1281)
Kind of assay: BSK_hDFCGF_CollagenIII: BioMAP Diversity Plus: hDFCGF Assay for Collagen III Biomarker Activity (AID 2283056). The conditions noted are these: primary human foreskin fibroblasts; actives raise or lower the signal. The essentials: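 ELISA read-out of collagen III from human skin fibroblast cultures sampled 24 h post-dosing. Values were derived by bidirectional fitting relative to the DMSO vehicle control.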

Read-out in assay [6]: Epidermal growth factor receptor (EGFR), EGFR (gene 1956)
In words: BSK_hDFCGF_EGFR: BioMAP Diversity Plus: hDFCGF Assay for Epidermal growth factor receptor (EGFR) Biomarker Activity (AID 2283057). To be noted: primary human foreskin fibroblasts; actives raise or lower the signal. The essentials: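 Dosing human primary skin fibroblasts, then measuring surface EGFR by ELISA at 24 h, gives the endpoint; gains and losses relative to DMSO were fitted in both directions.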

Read-out in assay [7]: Interleukin-8 (IL8), CXCL8 (gene 3576)
Kind of assay: BSK_hDFCGF_IL8: BioMAP Diversity Plus: hDFCGF Assay for Interleukin-8 (IL8) Biomarker Activity (AID 2283058). To be noted: primary human foreskin fibroblasts; actives raise or lower the signal. The essentials: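 Cells used are human skin primary fibroblasts. Chemical is added, cultures run 24 h, then IL-8 is quantified by ELISA, and gain or loss versus DMSO control is fitted in both directions.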

Assay [8] is described as follows: BSK_hDFCGF_Proliferation: Cell Proliferation Assessment in the BioMAP Diversity Plus: hDFCGF Assay (AID 2283059).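 Also: curves fitted for both rise and fall of signal versus DMSO baseline.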 To be noted: primary human foreskin fibroblasts. In a few lines: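 Sub-confluent human foreskin fibroblast cultures receive test chemical […]. Relative cell number is quantified by sulforhodamine B staining (0.1%, after 10% TCA fixation) at 560 nm, with bidirectional fitting referenced to DMSO.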

Read-out in assay [9]: Macrophage colony-stimulating factor (MCSF), CSF1 (gene 1435)
Kind of assay: BSK_hDFCGF_MCSF: BioMAP Diversity Plus: hDFCGF Assay for Macrophage colony-stimulating factor (MCSF) Biomarker Activity (AID 2283060). The conditions noted are these: primary human foreskin fibroblasts; actives raise or lower the signal. The essentials: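 Primary human foreskin fibroblasts dosed with chemical; 24 h later, M-CSF quantified by ELISA; curves fitted in both directions vs DMSO negative control.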

A short description of assay [10]: BSK_hDFCGF_SRB: Viability Assessment in the BioMAP Diversity Plus: hDFCGF Assay (AID 2283061).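 Also: cells exposed to compound for 24 h before the read.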 To be noted: primary human foreskin fibroblasts. The essentials: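 Readout is SRB absorbance at 560 nm, reflecting total protein in parallel cultures of human foreskin fibroblasts harvested 24 h after chemical dosing. Activity was fitted bidirectionally relative to DMSO.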

Read-out in assay [11]: TIMP metallopeptidase inhibitor 1 (TIMP1), TIMP1 (gene 7076)
In words: BSK_hDFCGF_TIMP1: BioMAP Diversity Plus: hDFCGF Assay for TIMP metallopeptidase inhibitor 1 (TIMP1) Biomarker Activity (AID 2283062). The conditions noted are these: primary human foreskin fibroblasts; actives raise or lower the signal. In a few lines: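 Human skin fibroblasts (primary), hDFCGF system; compound exposure 24 h; TIMP-1 by ELISA; bidirectional fit vs DMSO negative control; overt cytotoxicity by SRB in parallel wells.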

Read-out in assay [12]: Monokine induced gamma interferon (MIG), CXCL9 (gene 4283)
Kind of assay: BSK_hDFCGF_MIG: BioMAP Diversity Plus: hDFCGF Assay for Monokine induced gamma interferon (MIG) Biomarker Activity (AID 2283063). To be noted: primary human foreskin fibroblasts; actives raise or lower the signal. In a few lines: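 Chemicals were added to primary human foreskin fibroblast cultures, which were sampled 24 h later. MIG levels were then quantified by ELISA and responses fitted in both directions relative to DMSO.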

Read-out in assay [13]: Matrix Metallopeptidase 1 (MMP1), MMP1 (gene 4312)
Kind of assay: BSK_hDFCGF_MMP1: BioMAP Diversity Plus: hDFCGF Assay for Matrix Metallopeptidase 1 (MMP1) Biomarker Activity (AID 2283064). The conditions noted are these: primary human foreskin fibroblasts; actives raise or lower the signal. The essentials: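 ELISA read-out of MMP1 from human foreskin fibroblasts (primary skin cells), 24 h post-dose. Gain or loss of signal was fitted bidirectionally versus DMSO negative control; cytotoxicity was checked by SRB in parallel cultures.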

Read-out in assay [14]: Vascular cell adhesion molecule 1 (VCAM1), VCAM1 (gene 7412)
Kind of assay: BSK_hDFCGF_VCAM1: BioMAP Diversity Plus: hDFCGF Assay for Vascular cell adhesion molecule 1 (VCAM1) Biomarker Activity (AID 2283065).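 As to AC50: VCAM-1 protein level quantified by ELISA after 24 h chemical exposure.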 The conditions noted are these: primary human foreskin fibroblasts; actives raise or lower the signal. In a few lines:
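Human foreskin fibroblast primary cells, chemical exposure 24 h; VCAM-1 by ELISA; bidirectional fit, DMSO = negative control/baseline.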

Read-out in assay [15]: Plasminogen activator inhibitor-1 (PAI1), SERPINE1 (gene 5054)
In words: BSK_hDFCGF_PAI1: BioMAP Diversity Plus: hDFCGF Assay for Plasminogen activator inhibitor-1 (PAI1) Biomarker Activity (AID 2283066). The conditions noted are these: primary human foreskin fibroblasts; actives raise or lower the signal. In a few lines:
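Fibroblasts from human foreskin were treated with test chemical. After 24 h, PAI-1 was measured by ELISA. Activity was fitted in both directions relative to DMSO.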

Read-out in assay [16]: Intercellular Adhesion Molecule 1 (ICAM1), ICAM1 (gene 3383)
In words: BSK_KF3CT_ICAM1: BioMAP Diversity Plus: KF3CT Assay for Intercellular Adhesion Molecule 1 (ICAM1) Biomarker Activity (AID 2283067). The conditions noted are these: primary human keratinocytes with fibroblasts; actives raise or lower the signal. The essentials:
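ICAM-1 levels are measured by ELISA 24 h after dosing a primary human co-culture of keratinocytes and foreskin fibroblasts. Activity in either direction is fitted relative to DMSO vehicle.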

Read-out in assay [17]: Interferon-gamma inducible Protein 10 (IP10), CXCL10 (gene 3627)
In words: BSK_KF3CT_IP10: BioMAP Diversity Plus: KF3CT Assay for Interferon-gamma inducible Protein 10 (IP10) Biomarker Activity (AID 2283068). The conditions noted are these: primary human keratinocytes with fibroblasts; actives raise or lower the signal. The essentials:
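ELISA read-out of IP-10 after 24 h chemical dosing of human skin primary co-culture (keratinocytes, foreskin fibroblasts). Gain or loss of signal relative to DMSO, bidirectional curve fit.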

Assay [18] is described as follows: BSK_KF3CT_SRB: Viability Assessment in the BioMAP Diversity Plus: KF3CT Assay (AID 2283069).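 Also: total protein by sulforhodamine B staining as a cytotoxicity measure; read 24 h after compound addition; fitted for both signal gain and loss against DMSO baseline.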 To be noted: primary human keratinocytes with fibroblasts. In a few lines:
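SRB read-out at 560 nm (0.1% stain, TCA-fixed cells) gauges overt cytotoxicity in a human skin keratinocyte–fibroblast co-culture 24 h post-dosing. Signal change was fitted bidirectionally relative to DMSO control.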

Read-out in assay [19]: Interleukin-1 alpha (IL1a), IL1A (gene 3552)
In words: BSK_KF3CT_IL1a: BioMAP Diversity Plus: KF3CT Assay for Interleukin-1 alpha (IL1a) Biomarker Activity (AID 2283070). The conditions noted are these: primary human keratinocytes with fibroblasts; actives raise or lower the signal. In a few lines: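 Primary skin co-culture (keratinocytes, foreskin fibroblasts), 24 h exposure; ELISA for IL-1a; bidirectional curve fit vs DMSO.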

For the compound `CC(C)(C)C(O)/C(=C\c1ccc(Cl)cc1Cl)n1cncn1` (centres undefined), the outcome in assay [1], in assay [3], in [4], in [5], in [6] and in assay [7] was inactive. For the same compound, the outcome in assay [12], in assay [13] and in [19] was inactive. The AC50 in assay [2] is 36.5 µM (active); in assay [8], 29.8 µM (active); in assay [9], 26.5 µM (active); in assay [10], 20 µM (active); in [11], 25.7 µM (active); in assay [14], 31.6 µM (active). Besides, the concentration at half-maximal activity (AC50) in [15] was 9.85 µM (active); in assay [16], 34.4 µM (active); in assay [17] it was 29.7 µM (active); in [18], 20 µM (active).
On to `COc1cc(OC)nc(NC(=O)NS(=O)(=O)c2cc(NC=O)ccc2C(=O)N(C)C)n1`, for which the outcome in assay [1], in assay [2], in [3], in [4], in assay [5] and in assay [6] was inactive. Besides, the outcome in [7], in assay [8], in assay [9], in assay [10], in [11] and in [12] was inactive. Moreover, the outcome in assay [13], in assay [14], in [15], in assay [16], in assay [17] and in assay [18] was inactive. Besides, in assay [19], the outcome was inactive.
Regarding `Clc1ccccc1-c1nnc(-c2ccccc2Cl)nn1`, the result in [1], in assay [3], in assay [4], in assay [6], in [7] and in assay [8] was inactive. Further, the outcome in assay [9], in [10], in assay [11], in [12], in assay [13] and in assay [14] was inactive. Further, the result in assay [15], in assay [16], in [17] and in assay [18] was inactive. The concentration at half-maximal activity (AC50) is 14.5 µM (active) in assay [2], 3 µM (active) in assay [5] and 2.76 µM (active) in assay [19].
As to `CNC(=O)/C=C(\C)OP(=O)(OC)OC`, the result in assay [1], in assay [2], in [3], in [4], in assay [5] and in assay [6] was inactive. The outcome in assay [7], in [8], in [9], in assay [10], in assay [11] and in assay [12] was inactive. In addition, the outcome in [13], in assay [14], in assay [15], in assay [16], in assay [17] and in assay [18] was inactive. For the same compound, the outcome in [19] was inactive.
On to `CCC(C)(NC(=O)c1cc(Cl)c(C)c(Cl)c1)C(=O)CCl` (centres undefined), for which the outcome in assay [1] was inactive. The AC50 in assay [2] is 5.56 µM (active); in assay [3] it was 11.5 µM (active); in assay [4], 9.89 µM (active); in assay [5] it was 11.3 µM (active); in [6], 30.6 µM (active); in [7], 30.9 µM (active). The AC50 was 4.14 µM (active) in [8]; 3.56 µM (active) in assay [9]; 7.6 µM (active) in assay [10]; 34.3 µM (active) in [11]; 6.77 µM (active) in [12]; 30.4 µM (active) in assay [13]. Moreover, the AC50 in assay [14] is 5.49 µM (active); in assay [15], 8.04 µM (active); in assay [16] it was 16.5 µM (active); in assay [17] it was 10.8 µM (active); in [18], 31.8 µM (active); in assay [19], 26.6 µM (active).
Consider `CCOc1nc(NC)nc(NC(=O)NS(=O)(=O)c2ccccc2C(=O)OC)n1`, for which the outcome in [1], in assay [3], in assay [4], in assay [5], in assay [6] and in assay [7] was inactive. The result in assay [8], in assay [9], in [10], in assay [12], in assay [14] and in assay [16] was inactive. Also, the outcome in assay [18] and in assay [19] was inactive. Further, the AC50 is 26.5 µM (active) in [2]; 25.5 µM (active) in assay [11]; 20 µM (active) in [13]; 5.36 µM (active) in [15]; 20 µM (active) in [17].

The record behind these values is PubChem BioAssay (EPA / NIEHS).
